Test [1] has as its target T1, Serine/threonine-protein kinase Nek9 (Homo sapiens) (UniProt Q8TD19).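 Also: each value is a mean percent inhibition of NEK9.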
T1 sequence (whole entry): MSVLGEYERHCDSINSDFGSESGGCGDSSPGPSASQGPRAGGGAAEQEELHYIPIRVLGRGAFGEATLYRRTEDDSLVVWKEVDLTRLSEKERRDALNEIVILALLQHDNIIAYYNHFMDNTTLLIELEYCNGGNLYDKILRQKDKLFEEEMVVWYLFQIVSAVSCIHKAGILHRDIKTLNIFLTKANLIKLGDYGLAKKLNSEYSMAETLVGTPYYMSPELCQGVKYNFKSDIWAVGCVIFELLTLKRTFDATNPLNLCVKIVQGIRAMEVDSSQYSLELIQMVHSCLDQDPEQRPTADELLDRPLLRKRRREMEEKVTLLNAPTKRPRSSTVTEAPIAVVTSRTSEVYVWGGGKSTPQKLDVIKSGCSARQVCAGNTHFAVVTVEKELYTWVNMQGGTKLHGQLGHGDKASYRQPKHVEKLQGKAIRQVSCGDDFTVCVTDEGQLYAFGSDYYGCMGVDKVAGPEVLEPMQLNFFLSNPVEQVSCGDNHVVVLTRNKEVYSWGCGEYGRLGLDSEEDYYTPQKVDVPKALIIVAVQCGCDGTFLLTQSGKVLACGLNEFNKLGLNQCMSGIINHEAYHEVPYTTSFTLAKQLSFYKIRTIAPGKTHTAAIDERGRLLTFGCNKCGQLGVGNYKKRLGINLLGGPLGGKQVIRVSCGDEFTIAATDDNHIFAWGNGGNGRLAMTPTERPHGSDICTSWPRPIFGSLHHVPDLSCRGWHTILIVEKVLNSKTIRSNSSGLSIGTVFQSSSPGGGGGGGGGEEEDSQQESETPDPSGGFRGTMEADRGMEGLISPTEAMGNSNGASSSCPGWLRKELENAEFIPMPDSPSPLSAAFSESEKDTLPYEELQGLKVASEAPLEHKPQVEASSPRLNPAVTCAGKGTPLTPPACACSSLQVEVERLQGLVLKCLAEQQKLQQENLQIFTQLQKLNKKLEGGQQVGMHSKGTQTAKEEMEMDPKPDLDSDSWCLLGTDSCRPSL
Conditions: at 1 µM.

Test [2] addresses Serine/threonine-protein kinase PLK1 (Homo sapiens) (UniProt P53350). Conditions: at 0.1 µM.
Test [3] has the same target. The settings on record: at 1 µM.
The target of test [4] is T2, Dual specificity protein kinase TTK (Homo sapiens) (UniProt P33981).
T2 sequence (whole entry): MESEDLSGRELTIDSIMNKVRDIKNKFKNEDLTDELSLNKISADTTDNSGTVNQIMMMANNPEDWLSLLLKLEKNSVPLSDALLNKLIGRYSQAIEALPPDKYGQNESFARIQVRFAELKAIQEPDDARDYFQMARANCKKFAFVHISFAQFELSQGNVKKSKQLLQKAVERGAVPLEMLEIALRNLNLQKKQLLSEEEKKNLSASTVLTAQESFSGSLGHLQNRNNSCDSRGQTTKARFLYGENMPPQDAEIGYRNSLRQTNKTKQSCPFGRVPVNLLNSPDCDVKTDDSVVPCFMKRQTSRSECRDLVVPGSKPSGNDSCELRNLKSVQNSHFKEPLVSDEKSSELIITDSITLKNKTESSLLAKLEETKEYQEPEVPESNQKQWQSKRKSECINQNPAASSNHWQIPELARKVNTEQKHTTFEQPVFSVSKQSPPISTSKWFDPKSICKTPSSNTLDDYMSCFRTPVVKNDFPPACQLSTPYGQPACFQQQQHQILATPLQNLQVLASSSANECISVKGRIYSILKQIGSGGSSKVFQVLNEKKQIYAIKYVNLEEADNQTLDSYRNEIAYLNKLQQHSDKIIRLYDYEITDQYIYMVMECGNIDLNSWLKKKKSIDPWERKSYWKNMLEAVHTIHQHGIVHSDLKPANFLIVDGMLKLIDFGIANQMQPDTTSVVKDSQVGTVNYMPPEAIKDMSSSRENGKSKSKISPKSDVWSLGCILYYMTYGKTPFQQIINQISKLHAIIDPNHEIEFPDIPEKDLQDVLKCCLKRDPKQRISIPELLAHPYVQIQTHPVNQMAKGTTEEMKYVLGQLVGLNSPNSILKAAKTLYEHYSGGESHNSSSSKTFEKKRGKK
Conditions: at 0.1 µM.

The test system of test [5] is T3, Receptor-type tyrosine-protein kinase FLT3 (Homo sapiens), P36888 [D835Y].
T3 sequence (whole entry): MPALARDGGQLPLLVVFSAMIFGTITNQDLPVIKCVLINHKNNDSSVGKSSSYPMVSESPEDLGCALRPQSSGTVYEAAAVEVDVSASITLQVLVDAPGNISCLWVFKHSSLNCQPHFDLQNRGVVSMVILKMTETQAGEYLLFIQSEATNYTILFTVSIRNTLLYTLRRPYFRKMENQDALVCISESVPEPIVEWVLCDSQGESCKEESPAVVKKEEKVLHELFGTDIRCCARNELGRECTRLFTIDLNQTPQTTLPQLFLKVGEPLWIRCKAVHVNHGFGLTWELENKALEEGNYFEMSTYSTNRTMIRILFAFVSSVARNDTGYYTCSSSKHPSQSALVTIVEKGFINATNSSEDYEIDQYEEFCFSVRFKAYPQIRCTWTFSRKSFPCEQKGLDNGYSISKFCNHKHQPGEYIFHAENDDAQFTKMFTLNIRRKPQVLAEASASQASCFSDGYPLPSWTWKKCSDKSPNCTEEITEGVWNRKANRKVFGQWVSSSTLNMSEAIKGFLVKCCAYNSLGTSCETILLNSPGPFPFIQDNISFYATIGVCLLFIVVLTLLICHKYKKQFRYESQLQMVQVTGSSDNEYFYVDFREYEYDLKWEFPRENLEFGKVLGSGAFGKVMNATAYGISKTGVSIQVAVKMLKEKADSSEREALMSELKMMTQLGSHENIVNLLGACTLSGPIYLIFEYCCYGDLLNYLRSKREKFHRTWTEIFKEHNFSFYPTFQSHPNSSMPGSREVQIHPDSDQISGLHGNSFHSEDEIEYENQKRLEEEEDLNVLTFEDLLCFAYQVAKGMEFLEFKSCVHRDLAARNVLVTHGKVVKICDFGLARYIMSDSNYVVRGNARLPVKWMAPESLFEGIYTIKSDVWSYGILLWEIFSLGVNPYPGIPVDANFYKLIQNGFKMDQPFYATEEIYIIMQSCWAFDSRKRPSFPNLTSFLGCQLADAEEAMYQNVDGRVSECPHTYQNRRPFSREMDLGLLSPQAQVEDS
Conditions: at 1 µM.

In test [6] the target is Vascular endothelial growth factor receptor 3 (Homo sapiens) (UniProt P35916). Conditions: at 0.1 µM.
Test [7] shares this target. The settings on record: at 1 µM.
Test [8] has as its target Macrophage colony-stimulating factor 1 receptor (Homo sapiens) (UniProt P07333). The settings on record: at 0.1 µM.
For test [9] the target is unchanged. The settings on record: at 1 µM.
Test [10] addresses Tyrosine-protein kinase Fyn (Homo sapiens) (UniProt P06241). The settings on record: at 0.1 µM.
For test [11] the target is unchanged. The settings on record: at 1 µM.
For test [12], the target named is Tyrosine-protein kinase HCK (Homo sapiens) (UniProt P08631). Conditions: at 0.1 µM.
Test [13] has the same target. The settings on record: at 1 µM.
In test [14] the target is Insulin-like growth factor 1 receptor (Homo sapiens) (UniProt P08069). Conditions: at 0.1 µM.
Test [15] shares this target. Conditions: at 1 µM.
In test [16] the target is Insulin receptor (Homo sapiens) (UniProt P06213). Conditions: at 0.1 µM.
Test [17] shares this target. Conditions: at 1 µM.
Test [18] deals with Insulin receptor-related protein (Homo sapiens) (UniProt P14616). The settings on record: at 0.1 µM.
Test [19] shares this target. The settings on record: at 1 µM.
For test [20], the target named is T4, Tyrosine-protein kinase ITK/TSK (Homo sapiens) (UniProt Q08881).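 Also: mean percent inhibition of ITK from the GSK PKIS screen.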
T4 sequence (whole entry): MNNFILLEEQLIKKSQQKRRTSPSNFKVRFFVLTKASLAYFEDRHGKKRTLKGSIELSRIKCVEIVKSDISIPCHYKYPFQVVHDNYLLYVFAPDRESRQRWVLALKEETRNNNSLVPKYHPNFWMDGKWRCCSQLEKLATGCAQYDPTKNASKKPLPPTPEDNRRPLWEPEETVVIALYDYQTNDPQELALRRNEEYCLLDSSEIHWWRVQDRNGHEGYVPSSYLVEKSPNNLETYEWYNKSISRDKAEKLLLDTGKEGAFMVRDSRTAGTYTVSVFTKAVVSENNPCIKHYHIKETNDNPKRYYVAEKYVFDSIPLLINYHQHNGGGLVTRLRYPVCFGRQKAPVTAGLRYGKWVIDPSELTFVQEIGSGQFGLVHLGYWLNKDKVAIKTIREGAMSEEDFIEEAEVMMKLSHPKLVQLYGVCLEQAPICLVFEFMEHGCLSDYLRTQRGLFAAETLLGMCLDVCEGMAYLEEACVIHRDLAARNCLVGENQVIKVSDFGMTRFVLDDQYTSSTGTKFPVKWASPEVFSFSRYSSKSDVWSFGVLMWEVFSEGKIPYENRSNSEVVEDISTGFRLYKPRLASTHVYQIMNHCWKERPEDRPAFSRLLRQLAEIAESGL
Conditions: at 0.1 µM.

SMILES strings stand for the structures.

One may read the inhibition as the drop in the measured response relative to a control, in per cent.

Serine/threonine-protein kinase PLK1 (Homo sapiens), sequence (P53350 whole entry): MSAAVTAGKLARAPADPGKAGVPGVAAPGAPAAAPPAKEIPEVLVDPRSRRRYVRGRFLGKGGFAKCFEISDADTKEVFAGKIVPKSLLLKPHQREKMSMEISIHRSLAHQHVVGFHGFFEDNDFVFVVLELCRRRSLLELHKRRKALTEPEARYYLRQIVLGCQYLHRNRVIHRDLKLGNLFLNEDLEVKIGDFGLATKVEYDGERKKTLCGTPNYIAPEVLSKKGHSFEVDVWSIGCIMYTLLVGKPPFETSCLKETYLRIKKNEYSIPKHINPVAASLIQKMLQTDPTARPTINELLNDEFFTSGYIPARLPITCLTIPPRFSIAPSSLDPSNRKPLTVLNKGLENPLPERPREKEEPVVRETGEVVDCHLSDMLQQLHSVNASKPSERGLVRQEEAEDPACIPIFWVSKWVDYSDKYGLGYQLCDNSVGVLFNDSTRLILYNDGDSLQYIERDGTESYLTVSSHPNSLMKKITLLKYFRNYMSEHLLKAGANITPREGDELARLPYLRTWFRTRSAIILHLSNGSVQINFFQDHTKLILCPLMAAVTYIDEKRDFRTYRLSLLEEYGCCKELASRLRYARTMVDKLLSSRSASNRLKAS
Vascular endothelial growth factor receptor 3 (Homo sapiens), sequence (P35916 whole entry): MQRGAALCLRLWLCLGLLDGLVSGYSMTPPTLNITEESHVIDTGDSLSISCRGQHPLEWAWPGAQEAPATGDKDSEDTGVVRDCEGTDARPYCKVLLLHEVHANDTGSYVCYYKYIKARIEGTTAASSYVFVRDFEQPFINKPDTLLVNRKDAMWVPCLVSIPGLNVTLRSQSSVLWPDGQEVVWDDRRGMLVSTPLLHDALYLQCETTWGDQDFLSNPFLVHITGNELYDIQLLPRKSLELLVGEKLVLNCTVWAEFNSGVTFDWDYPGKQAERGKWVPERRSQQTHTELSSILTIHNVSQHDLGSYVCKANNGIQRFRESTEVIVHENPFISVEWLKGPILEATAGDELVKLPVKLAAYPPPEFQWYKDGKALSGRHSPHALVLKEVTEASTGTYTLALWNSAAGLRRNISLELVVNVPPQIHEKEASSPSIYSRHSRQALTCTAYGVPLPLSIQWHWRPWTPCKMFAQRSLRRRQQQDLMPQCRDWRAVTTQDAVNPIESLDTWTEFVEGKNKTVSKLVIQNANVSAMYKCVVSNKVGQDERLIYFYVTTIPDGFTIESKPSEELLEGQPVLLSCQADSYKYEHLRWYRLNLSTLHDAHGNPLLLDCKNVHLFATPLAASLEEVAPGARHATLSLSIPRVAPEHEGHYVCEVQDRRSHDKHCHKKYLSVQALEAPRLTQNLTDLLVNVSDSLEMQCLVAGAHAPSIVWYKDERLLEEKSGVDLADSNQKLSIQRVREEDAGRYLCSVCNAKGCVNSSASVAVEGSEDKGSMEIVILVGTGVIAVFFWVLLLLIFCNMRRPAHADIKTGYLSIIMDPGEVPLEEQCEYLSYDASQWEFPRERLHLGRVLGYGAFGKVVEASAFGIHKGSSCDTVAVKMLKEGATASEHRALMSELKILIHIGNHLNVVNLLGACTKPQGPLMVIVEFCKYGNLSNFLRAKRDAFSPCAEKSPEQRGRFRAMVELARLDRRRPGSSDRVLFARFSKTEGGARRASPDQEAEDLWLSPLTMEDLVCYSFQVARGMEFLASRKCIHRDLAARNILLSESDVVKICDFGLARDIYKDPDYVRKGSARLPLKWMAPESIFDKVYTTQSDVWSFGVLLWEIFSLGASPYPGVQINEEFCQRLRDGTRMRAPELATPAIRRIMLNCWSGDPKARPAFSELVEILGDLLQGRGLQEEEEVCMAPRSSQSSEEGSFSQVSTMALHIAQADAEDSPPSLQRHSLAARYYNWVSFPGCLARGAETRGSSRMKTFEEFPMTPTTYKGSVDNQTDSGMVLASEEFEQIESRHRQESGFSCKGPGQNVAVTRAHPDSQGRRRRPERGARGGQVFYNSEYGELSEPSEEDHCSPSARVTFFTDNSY
Tyrosine-protein kinase Fyn (Homo sapiens), sequence (P06241 2-537 limits assumed): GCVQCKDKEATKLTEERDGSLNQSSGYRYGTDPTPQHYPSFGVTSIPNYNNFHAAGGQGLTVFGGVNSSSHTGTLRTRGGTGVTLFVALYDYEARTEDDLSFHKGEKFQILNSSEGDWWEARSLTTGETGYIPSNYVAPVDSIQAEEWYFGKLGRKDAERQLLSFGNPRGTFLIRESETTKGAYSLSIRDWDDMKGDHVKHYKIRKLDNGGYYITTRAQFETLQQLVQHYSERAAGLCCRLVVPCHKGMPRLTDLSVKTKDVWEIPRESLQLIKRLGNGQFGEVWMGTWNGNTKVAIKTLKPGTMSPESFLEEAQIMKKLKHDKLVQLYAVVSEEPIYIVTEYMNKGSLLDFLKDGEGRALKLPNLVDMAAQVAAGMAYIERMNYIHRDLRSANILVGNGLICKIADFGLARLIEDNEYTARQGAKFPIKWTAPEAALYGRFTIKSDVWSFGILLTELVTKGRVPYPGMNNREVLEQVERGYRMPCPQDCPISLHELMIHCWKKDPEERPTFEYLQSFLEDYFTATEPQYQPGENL
Macrophage colony-stimulating factor 1 receptor (Homo sapiens), sequence (P07333 whole entry): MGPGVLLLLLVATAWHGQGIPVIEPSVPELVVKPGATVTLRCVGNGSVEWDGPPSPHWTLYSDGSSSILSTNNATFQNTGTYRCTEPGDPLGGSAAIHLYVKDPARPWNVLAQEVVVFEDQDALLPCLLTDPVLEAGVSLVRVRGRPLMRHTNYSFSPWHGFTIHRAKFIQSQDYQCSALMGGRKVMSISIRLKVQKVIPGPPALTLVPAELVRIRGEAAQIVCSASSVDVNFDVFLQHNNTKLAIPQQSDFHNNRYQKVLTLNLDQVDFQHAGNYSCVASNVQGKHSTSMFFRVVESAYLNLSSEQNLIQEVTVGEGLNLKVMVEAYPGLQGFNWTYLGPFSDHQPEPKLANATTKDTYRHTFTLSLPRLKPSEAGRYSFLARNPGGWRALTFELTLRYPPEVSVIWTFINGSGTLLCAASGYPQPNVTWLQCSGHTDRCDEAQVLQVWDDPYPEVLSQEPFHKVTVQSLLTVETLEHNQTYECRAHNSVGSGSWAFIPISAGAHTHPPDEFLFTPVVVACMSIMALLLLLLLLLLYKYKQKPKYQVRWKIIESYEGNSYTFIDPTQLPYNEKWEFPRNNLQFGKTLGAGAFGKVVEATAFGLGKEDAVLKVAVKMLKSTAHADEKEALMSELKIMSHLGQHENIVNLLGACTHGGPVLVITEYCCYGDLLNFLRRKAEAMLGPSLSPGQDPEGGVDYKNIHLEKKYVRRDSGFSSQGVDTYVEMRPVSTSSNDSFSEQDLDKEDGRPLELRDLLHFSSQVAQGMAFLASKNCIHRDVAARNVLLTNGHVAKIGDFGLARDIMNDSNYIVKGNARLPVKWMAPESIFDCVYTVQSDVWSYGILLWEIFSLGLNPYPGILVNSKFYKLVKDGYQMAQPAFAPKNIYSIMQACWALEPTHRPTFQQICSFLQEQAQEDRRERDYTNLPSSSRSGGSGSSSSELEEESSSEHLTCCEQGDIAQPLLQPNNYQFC
Tyrosine-protein kinase HCK (Homo sapiens), sequence (P08631 2-526 limits assumed): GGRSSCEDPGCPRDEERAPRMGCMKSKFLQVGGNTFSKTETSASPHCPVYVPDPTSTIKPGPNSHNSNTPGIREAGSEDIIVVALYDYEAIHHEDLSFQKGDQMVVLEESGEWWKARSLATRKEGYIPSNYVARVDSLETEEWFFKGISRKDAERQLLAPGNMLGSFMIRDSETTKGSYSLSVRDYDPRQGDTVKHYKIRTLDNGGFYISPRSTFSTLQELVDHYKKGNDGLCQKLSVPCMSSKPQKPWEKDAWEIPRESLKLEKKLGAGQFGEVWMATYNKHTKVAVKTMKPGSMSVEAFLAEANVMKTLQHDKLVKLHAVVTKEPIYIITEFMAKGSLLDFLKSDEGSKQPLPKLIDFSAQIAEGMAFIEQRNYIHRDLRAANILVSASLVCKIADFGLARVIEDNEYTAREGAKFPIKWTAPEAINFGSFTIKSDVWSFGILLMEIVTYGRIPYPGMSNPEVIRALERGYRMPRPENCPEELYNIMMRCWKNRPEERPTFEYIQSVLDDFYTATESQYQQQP

Consider `COc1cccc(-n2ncc3c(N/N=C/c4ccc(C)cc4)ncnc32)c1`, for which the inhibition amounted to 9.51% in [1]; 7.38% in test [2]; 14.2% in test [3]; 18.3% in test [4]; 10.3% in [5]; 3.28% in test [6]. In addition, the inhibition was 4.5% in [7]; 4.53% in test [8]; 12.9% in test [9]; 5.39% in test [10]; 16.5% in test [11]; 7.32% in test [12]. For the same molecule, the inhibition in [13] stood at 16.2%; in test [14], 5.92%; in test [15], 22.9%; in test [16], 21.4%; in test [17], 82.2%; in test [18] it was 2.51%. For the same molecule, the figures for the inhibition in [19] and in test [20] were 15.3% and 2.28%, respectively.

Consider `O=C1Nc2ccccc2/C1=C/Nc1ccc2[nH]c(=O)[nH]c2c1`, for which the inhibition is 15.6% in test [1]; 5.67% in test [2]; 3.82% in [3]; 15.4% in [4]; 65.9% in [5]; 4.3% in test [6]. Also, the inhibition in test [7] was 26.6%; in test [8] it was 11.9%; in test [9], 48.2%; in [10], 4.36%; in test [11] it was 10.9%; in [12] it was 7.89%. Also, the inhibition in test [13] was determined as 21.5%; in test [14], 7.08%; in test [15], 24.8%; in [16] it was 8.02%; in test [17], 32.4%; in [18], 3.85%. The inhibition is 6.41% in test [19] and 1.78% in [20].

With `CS(=O)(=O)Nc1cccc(-c2ccc3c(NC(=O)C4CC4)n[nH]c3c2)c1`, the inhibition in [1] was 3.4%; in test [2], 0.09%; in [3], 2.1%; in test [4], 2.91%; in [5], -5.02%; in test [6], 3.41%. The inhibition in [7] is 1.96%; in test [8] it was -0.21%; in test [9], 1.8%; in test [10] it was 2.53%; in test [11] it was 3.25%; in test [12] it was 3.53%. Also, the inhibition in test [13] is 3.03%; in test [14], 1.3%; in test [15] it was -1.63%; in test [16], 2.96%; in [17], 4.14%; in [18], -0.36%. For the same molecule, the inhibition in [19] was -1.26%; in [20], 0.53%.

Regarding `COC(=O)Nc1nc2cc(Oc3ccc(NC(=O)Nc4cccc(Br)c4)cc3)ccc2[nH]1`, the inhibition in test [1] turned out to be 15.4%; in test [2] it was 6.02%; in [3], 2.36%; in test [4], 5.37%; in test [5], 5.43%; in test [6], 3.16%. The inhibition was found to be 11.9% in test [7]; 19.9% in test [8]; 43.2% in [9]; 3.15% in test [10]; 9.52% in [11]; 6.2% in [12]. In addition, the inhibition in test [13] was 6.79%; in test [14], 3.08%; in test [15], 2.4%; in [16], 1.48%; in [17], 5.63%; in [18], 1.82%. For the same molecule, the inhibition in test [19] is -1.05%; in [20], 1.01%.
